The source of these data is PubChem BioAssay (NCATS).

A number with no mark means an inactive call. Records with an inconclusive call do not appear. Activity calls are given as the source filed them. The call rests on the fitted dose curve; in most records, active means well fitted curve in the direction sought with a large enough effect; inconclusive means small, poorly fitted or top-dose-only effect, or another doubt; inactive means no such curve, though single readings can be large; an effect the other way counts as inactive or inconclusive.

Assay [1] concerns the target Cytochrome P450 3A4 (Homo sapiens) (UniProt P08684). As to the kind of experiment: qHTS Assay for Inhibitors and Substrates of Cytochrome P450 3A4 (AID 884). Further: nearly all actives have a fitted effect of over 50% in size. Further: potency means the concentration at half of the fitted maximal effect. On activity change, negative = inhibition: series mostly up to about 57 µM; on the % scale 0 is the no-effect control and ±100 the full control effect. An outline of the steps: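 Luminescent readout of luciferin produced by CYP3A4 (20 nM) dealkylation of Luciferin-PPXE, 25 uM (its KM). NADPH-driven reaction ran 60 min at RT after 10 min compound preincubation; data scaled to 57 uM ketoconazole as 100% inhibition.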

Assay [2] has as its target Alpha-galactosidase (Coffea arabica) (UniProt Q42656). The assay is described as follows: Counterscreen for Glucocerebrosidase Inhibitors: qHTS Assay for Coffee Bean alpha-Galactosidase at pH 4.5 (AID 957).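 Further: series mostly up to about 77 µM; plate controls were enzyme alone for no effect and no enzyme for full effect.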 An outline of the steps: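 Quantitative HTS of compounds (0.7 nM to 77 uM) against coffee bean alpha-galactosidase at pH 4.5, measuring 4-methylumbelliferone fluorescence released from 80 uM substrate.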

The target is the same in assay [3]. As to the kind of experiment: Counterscreen for Glucocerebrosidase Inhibitors: qHTS Assay for Coffee Bean alpha-Galactosidase at pH 5.9 (AID 998).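 Further: plate controls were uninhibited enzyme for no effect and no-enzyme basal signal for full effect.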 An outline of the steps:
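Enzyme 2 nM + cpd (0.7 nM–77 uM titration) + 4-MU-alpha-Gal 80 uM, pH 5.9 citrate/Tween-20, RT 20 min, NaOH/glycine stop pH 10, fluor 365/440. Normalized to no-enzyme and full-activity controls; Hill-fit AC50.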

The target in assay [4] is Cytochrome P450 3A4 (Homo sapiens) (UniProt P08684). The assay is described as follows: qHTS Assay for Activators of Cytochrome P450 3A4 (AID 885). Further: nearly all actives have a fitted effect of over 65% in size. Further: potency means the concentration at half of the fitted maximal effect. An outline of the steps:
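Human CYP3A4 dealkylates Luciferin-PPXE to luciferin, which luciferase detection converts to light. Substrate was at its KM (25uM), buffer 200mM KPO4, reaction 60 min at RT.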

Assay [5] is described as follows: Confirmation and Secondary Assay for Modulators of Hemoglobin Beta Chain Splicing at IVS2 654 locus (AID 910).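 Further: HeLa cells stably carrying EGFP split by mutant beta-globin IVS2-654 intron; % of control where 0% means no effect.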 An outline of the steps:
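HeLa cells stably expressing EGFP interrupted by β-globin IVS2-654 intron, seeded overnight in Opti-MEM/2% FCS, then treated 2 days at 37 °C. Restored splicing read as total peak GFP intensity per well by laser scanning cytometry (488 nm excitation, 500–520 nm emission); 500 nM antisense PNA as control.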

Assay [6] in a line: Confirmation and Secondary Assay for Modulators of Hemoglobin Beta Chain Splicing at IVS2 705 locus (AID 930).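 Further: HeLa cells stably expressing the EGFP-705 splicing reporter; GFP fluorescence per well restored by corrected splicing of the IVS2-705 intron in EGFP; series mostly up to about 46 µM; % of control where 0% means no effect.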 An outline of the steps:
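Stable HeLa line with EGFP disrupted by mutant beta-globin intron 2 (705). Overnight attachment, then 2 days of compound at 37C, 5% CO2. Signal: peak GFP intensity summed over objects 5-250 µm.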

Assay [7] deals with Cytochrome P450 2D6 (Homo sapiens) (UniProt P10635). The assay is described as follows: qHTS Assay for Inhibitors and Substrates of Cytochrome P450 2D6 (AID 891). Further: potency means the concentration at half of the fitted maximal effect; nearly all actives have a fitted effect of over 60% in size. An outline of the steps: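 Luminescent read-out of luciferin formed by 5 nM human CYP2D6 demethylating 30 uM Luciferin-ME EGE (Km level) over 60 min at room temperature after NADPH regeneration addition. Data normalized to full inhibition by 1.43 uM quinidine.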
Chain of Cytochrome P450 2D6 (Homo sapiens) (P10635 whole entry, looked up): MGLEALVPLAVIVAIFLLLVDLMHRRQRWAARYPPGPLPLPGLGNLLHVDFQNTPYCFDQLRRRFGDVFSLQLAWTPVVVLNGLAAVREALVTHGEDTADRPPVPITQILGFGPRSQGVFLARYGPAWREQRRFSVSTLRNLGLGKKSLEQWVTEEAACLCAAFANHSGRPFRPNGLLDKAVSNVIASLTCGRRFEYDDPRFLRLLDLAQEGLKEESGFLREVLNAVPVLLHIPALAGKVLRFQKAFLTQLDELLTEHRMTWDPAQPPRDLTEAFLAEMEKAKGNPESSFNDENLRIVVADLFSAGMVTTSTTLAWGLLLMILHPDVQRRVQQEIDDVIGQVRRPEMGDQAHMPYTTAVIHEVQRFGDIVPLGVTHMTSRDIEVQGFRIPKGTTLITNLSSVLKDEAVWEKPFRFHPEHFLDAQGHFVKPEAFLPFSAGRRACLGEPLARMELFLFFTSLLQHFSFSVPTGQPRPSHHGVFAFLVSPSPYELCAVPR

Chain of Cytochrome P450 3A4 (Homo sapiens) (P08684 whole entry, looked up): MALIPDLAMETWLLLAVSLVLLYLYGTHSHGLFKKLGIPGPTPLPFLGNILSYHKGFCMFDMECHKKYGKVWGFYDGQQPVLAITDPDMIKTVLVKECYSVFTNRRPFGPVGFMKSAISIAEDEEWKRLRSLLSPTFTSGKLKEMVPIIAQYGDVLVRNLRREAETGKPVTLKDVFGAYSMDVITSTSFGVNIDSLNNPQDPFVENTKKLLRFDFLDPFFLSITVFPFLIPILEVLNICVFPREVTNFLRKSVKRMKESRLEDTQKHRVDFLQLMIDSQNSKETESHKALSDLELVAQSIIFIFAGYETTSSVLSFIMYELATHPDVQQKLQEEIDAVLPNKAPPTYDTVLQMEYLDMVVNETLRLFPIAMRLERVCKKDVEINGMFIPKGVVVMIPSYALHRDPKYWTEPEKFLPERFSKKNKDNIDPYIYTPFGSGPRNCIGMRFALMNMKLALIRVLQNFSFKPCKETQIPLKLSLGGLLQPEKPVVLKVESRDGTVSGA
Chain of Alpha-galactosidase (Coffea arabica) (Q42656 whole entry, looked up): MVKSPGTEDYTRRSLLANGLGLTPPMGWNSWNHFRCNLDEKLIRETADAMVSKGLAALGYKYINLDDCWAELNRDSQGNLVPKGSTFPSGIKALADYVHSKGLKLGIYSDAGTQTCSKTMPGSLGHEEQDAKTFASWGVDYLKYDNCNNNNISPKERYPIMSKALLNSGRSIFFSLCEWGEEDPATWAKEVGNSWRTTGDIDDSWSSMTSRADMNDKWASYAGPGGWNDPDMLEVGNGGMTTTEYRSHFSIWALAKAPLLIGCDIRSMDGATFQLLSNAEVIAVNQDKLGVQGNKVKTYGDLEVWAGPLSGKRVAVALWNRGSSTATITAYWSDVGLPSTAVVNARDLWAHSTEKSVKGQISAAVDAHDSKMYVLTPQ

On to `OC[C@@H]1O[C@@H](n2cnc3cncnc32)[C@@H](O)[C@H]1O`, for which, in assay [1], the Potency result is “inactive”. In addition, the call in assay [2] and in assay [3] was inactive.
In the case of `C=CCc1cc(OC)c2c(c1OC)OCO2`, the Potency in assay [1] is 7.94 µM (active). For the same compound, the Potency entry in assay [4] and in assay [5] was “inactive” each time. In assay [6], the call was inactive.
For the compound `CN(C)C1C(=O)C(C(N)=O)=C(O)[C@@]2(O)C(=O)C3=C(O)c4c(O)cccc4[C@](C)(O)C3C(O)C12` (stereo not given in full), the Potency result in assay [1] and in assay [5] was “inactive” in each case. Further, the outcome in assay [6] was inactive.
As for `CCc1cc2c(nc1CC)CCN(CC/C(C)=N/OC)C2`, in assay [4], the activity change, positive = activation was -38.7% [at 11.4 µM].
As to `CC(=O)OCC(=O)[C@@]1(O)CCC2C3CC[C@H]4CC(O)CC[C@@]4(C)C3C(=O)C[C@]21C` (stereo not given in full), the Potency in assay [1] was 12.6 µM (active). For the same compound, in assay [4], the Potency result was “inactive”.
For `CC(=O)OC1CC[C@@]2(C)C3CC(=O)[C@]4(C)C(C(C)=O)=CCC4C3CC[C@H]2C1` (stereo not given in full) the same measures were “inactive” and 5.01 µM (active).
Take `C[C@@]12CC[C@@H]3[C@H](CCC4=CC(=O)CC[C@]43C)[C@@H]1CC[C@@H]2C(=O)Cn1cnc2c(=S)nc[nH]c21`: in assay [1], the activity change, negative = inhibition was 119% [at 11.4 µM]. The Potency in assay [4] is 3.16 µM (active).
`COc1ccc2c(c1)CN([C@H](C)[C@@H]1CC[C@@H]3[C@H]4CC[C@H]5C[C@@H](O)CC[C@@]5(C)[C@H]4CC[C@]31C)CO2`: the activity change, negative = inhibition in assay [1] is 321% [at 11.4 µM]. The Potency is 3.98 µM (active) in assay [4] and 3.16 µM (active) in assay [7].
